# Inconclusive results are not listed. Calls of active or inactive are those of the source. Unless noted, the rule behind the calls is not given here.
# Target: Alpha-galactosidase (Coffea arabica) (UniProt Q42656)
# Assay: Counterscreen for Glucocerebrosidase Inhibitors: qHTS Assay for Coffee Bean alpha-Galactosidase at pH 4.5 (AID 957; active = well fitted curve in the direction sought with a large enough effect; an effect the other way counts as inactive or inconclusive;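 note: plate controls were enzyme alone for no effect and no enzyme for full effect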)
# Conditions: purified coffee bean alpha-galactosidase, fluorogenic substrate; series mostly up to 76.9 µM; activity change, negative = inhibition: at the top concentration
# Outline: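 Enzyme is added first (2 nM final), then compounds titrated from 0.7 nM to 77 uM, then 80 uM 4-methylumbelliferyl alpha-D-galactopyranoside; after 20 min at room temperature a pH 10 NaOH/glycine stop precedes fluorescence reading at 365/440 nm.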
# Alpha-galactosidase (Coffea arabica), sequence (Q42656 whole entry, looked up): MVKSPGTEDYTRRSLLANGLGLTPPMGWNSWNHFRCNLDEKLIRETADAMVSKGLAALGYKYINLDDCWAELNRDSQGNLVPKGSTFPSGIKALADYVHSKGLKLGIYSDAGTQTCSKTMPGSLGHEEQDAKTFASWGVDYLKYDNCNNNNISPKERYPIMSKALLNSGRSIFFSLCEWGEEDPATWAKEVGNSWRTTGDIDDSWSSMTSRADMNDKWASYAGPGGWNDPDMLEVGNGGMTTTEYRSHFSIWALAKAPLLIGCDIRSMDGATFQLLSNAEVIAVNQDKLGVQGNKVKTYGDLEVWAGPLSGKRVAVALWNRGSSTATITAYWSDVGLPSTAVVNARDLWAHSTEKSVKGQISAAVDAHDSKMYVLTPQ
row,Compound,"activity change, negative = inhibition"
1,O=[N+]([O-])c1ccc(-c2nc(-c3ccc(F)cc3)c(-c3ccncc3)[nH]2)cc1,-12.7% (inactive)
2,COc1ccccc1N1CCN(CCN(C(=O)C2CCCCC2)c2ccccn2)CC1,-3.7% (inactive)
3,Cc1cc(O)c2c(c1)C(=O)c1cc(O)cc(O)c1C2=O,-6.44% (inactive)

# Target: Alpha-galactosidase (Coffea arabica) (UniProt Q42656)
# Assay: Counterscreen for Glucocerebrosidase Inhibitors: qHTS Assay for Coffee Bean alpha-Galactosidase at pH 5.9 (AID 998; active = well fitted curve in the direction sought with a large enough effect; an effect the other way counts as inactive or inconclusive;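 note: plate controls were uninhibited enzyme for no effect and no-enzyme basal signal for full effect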)
# Conditions: coffee bean alpha-galactosidase enzyme assay; series mostly up to 76.9 µM; activity, negative = inhibition: at the top concentration
# Outline: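 In 50 mM citric acid pH 5.9 with 0.005% Tween-20, coffee bean enzyme hydrolyses 80 uM 4-MU alpha-D-galactopyranoside over 20 min at RT. Activity is normalized to controls; AC50 comes from Hill-modelled concentration-response data.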
row,Compound,"activity, negative = inhibition"
1,O=[N+]([O-])c1ccc(-c2nc(-c3ccc(F)cc3)c(-c3ccncc3)[nH]2)cc1,-10.3% (inactive)
2,COc1ccccc1N1CCN(CCN(C(=O)C2CCCCC2)c2ccccn2)CC1,-4.53% (inactive)
3,Cc1cc(O)c2c(c1)C(=O)c1cc(O)cc(O)c1C2=O,0.913% (inactive)

# Tested on: not listed separately
# Assay: Validation screen for inhibitors of Lassa infection (AID 463096; calls by dose curve; note: % is set by controls: 0 for no effect and ±100 for the full control effect)
# Conditions: Lassa virus infection, cell-based; series mostly up to 46.1 µM; activity change, negative = inhibition: at the top concentration
row,Compound,"activity change, negative = inhibition"
1,O=[N+]([O-])c1ccc(-c2nc(-c3ccc(F)cc3)c(-c3ccncc3)[nH]2)cc1,-10% (inactive)
2,O=C(O)C1CCCN(CCC=C(c2ccccc2)c2ccccc2)C1 (stereo unspecified),-0.0707% (inactive)
3,COc1ccccc1N1CCN(CCN(C(=O)C2CCCCC2)c2ccccn2)CC1,-23.8% (inactive)
4,Cc1cc(O)c2c(c1)C(=O)c1cc(O)cc(O)c1C2=O,15.2% (inactive)
5,CCN1CCCC1CNC(=O)c1cc(S(N)(=O)=O)ccc1OC (stereo unspecified),-11.6% (inactive)

# Tested on: not listed separately
# Assay: Inducers of the Endoplasmic Reticulum Stress Response (ERSR) in human glioma: Validation (AID 504836; active = well fitted curve in the direction sought with a large enough effect; an effect the other way counts as inactive or inconclusive; note: 0% is about no effect)
# Conditions: human glioma cells, ER stress response reporter; series mostly up to 38.3 µM; activation: at the top concentration
# Outline: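 Stably transfected U87-MG human glioma cells carrying a GRP78-based luminescent sensor were seeded at 1000 cells/well, pin-dosed with compounds and incubated 16 h. Luciferase reagent was then added, and end-point luminescence was read after 10 min at room temperature.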
row,Compound,activation
1,COc1cc2c(cc1OC)C1CC(=O)C(CC(C)C)CN1CC2 (stereo unspecified),-2.73% (inactive)
2,O=[N+]([O-])c1ccc(-c2nc(-c3ccc(F)cc3)c(-c3ccncc3)[nH]2)cc1,-2.46% (inactive)
3,COc1ccc2cc([S+]([O-])Cc3ncc(C)c(OC)c3C)nc2c1,-5.23% (inactive)
4,O=C(Nc1nc2ccccc2n1CCN1CCOCC1)c1cccc([N+](=O)[O-])c1,-0.966% (inactive)
5,O=C(O)C1CCCN(CCC=C(c2ccccc2)c2ccccc2)C1 (stereo unspecified),-1.02% (inactive)
6,COc1ccccc1N1CCN(CCN(C(=O)C2CCCCC2)c2ccccn2)CC1,-2.47% (inactive)
7,CCN1CCCC1CNC(=O)c1cc(S(N)(=O)=O)ccc1OC (stereo unspecified),1.06% (inactive)

# Tested on: not listed separately
# Assay: qHTS profiling of the MIPE4 collection as inhibitors of Plasmodium falciparum (3D7) proliferation (AID 743344);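 note: scaled between DMSO vehicle wells and 0.29 µM artemisinin as full inhibition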
# Conditions: P. falciparum 3D7 in erythrocytes, SYBR Green DNA fluorescence, 72 h; at 28.5 µM (top of the series) unless noted
# Outline: (§1)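 Parasite DNA was quantified by SYBR Green I fluorescence (ex 485, em 535 nm) after overnight lysis in saponin/Triton buffer at room temperature. Cultures at 0.3% parasitemia and 2.5% hematocrit were first exposed to compound for 72 h at 37 C; signals were normalised to artemisinin (0.29 uM) and vehicle wells.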
row,Compound,"parasite growth, % of DMSO control"
1,c1coc(CNc2ncnc3nc[nH]c23)c1,71.1%
2,C[C@@H]1C(=O)O[C@H]2CC34[C@H]5C[C@@H](C(C)(C)C)C36[C@H](OC(=O)[C@@H]6O)O[C@@]4(C(=O)O5)[C@]21O (stereo partly specified),77.1%
3,CC(C)N(CC[C@H](c1ccccc1)c1cc(CO)ccc1O)C(C)C,81.5%
4,Cc1cc(O)c2c(c1)C(=O)c1cc(O)cc(O)c1C2=O,76.8%

# Tested on: not listed separately
# Assay: qHTS profiling of the MIPE4 collection as inhibitors of Plasmodium falciparum (DD2) proliferation (AID 743345)
# Conditions: P. falciparum Dd2 in erythrocytes, SYBR Green DNA, 72 h; at 28.5 µM (top of the series) unless noted
# Outline: as §1
row,Compound,"parasite growth remaining, % of DMSO control (lower = more inhibition)"
1,CC(C)N(CC[C@H](c1ccccc1)c1cc(CO)ccc1O)C(C)C,83.7%
2,Cc1ccc(O)c(C(CCN(C(C)C)C(C)C)c2ccccc2)c1 (stereo unspecified),32%
3,OC[C@H]1OC(O)C[C@@H](O)[C@H]1O (stereo partly specified),88.2%
4,Cc1cc(O)c2c(c1)C(=O)c1cc(O)cc(O)c1C2=O,90.9%

# Tested on: not listed separately
# Assay: qHTS profiling of the MIPE4 collection as inhibitors of Plasmodium falciparum (DD2) proliferation (Rep 2) (AID 743346)
# Conditions: P. falciparum Dd2 in erythrocytes, SYBR Green DNA, 72 h; at 28.5 µM (top of the series) unless noted
# Outline: as §1
row,Compound,"parasite growth, % of control (lower = inhibition)"
1,c1coc(CNc2ncnc3nc[nH]c23)c1,80%
2,C[C@@H]1C(=O)O[C@H]2CC34[C@H]5C[C@@H](C(C)(C)C)C36[C@H](OC(=O)[C@@H]6O)O[C@@]4(C(=O)O5)[C@]21O (stereo partly specified),91.1%
3,OC[C@H]1OC(O)C[C@@H](O)[C@H]1O (stereo partly specified),96%
4,Cc1cc(O)c2c(c1)C(=O)c1cc(O)cc(O)c1C2=O,66.9%

# Tested on: not listed separately
# Assay: qHTS profiling of the MIPE4 collection as inhibitors of Plasmodium falciparum (HB3) proliferation (AID 743347);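 note: plate controls were DMSO vehicle wells for no effect and artemisinin wells for full effect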
# Conditions: P. falciparum HB3 in erythrocytes, SYBR Green DNA, 72 h; at 28.5 µM (top of the series) unless noted
# Outline: as §1
row,Compound,"growth, % of control"
1,c1coc(CNc2ncnc3nc[nH]c23)c1,65.3%
2,CCCCCCCCCCCCCCCC(=O)O[C@H]1[C@@H](O)[C@@H](O)[C@@H]([C@H](NC(=O)[C@@H]2C[C@@H](CCC)CN2C)[C@H](C)Cl)O[C@@H]1SC,81.5%
3,C[C@@H]1C(=O)O[C@H]2CC34[C@H]5C[C@@H](C(C)(C)C)C36[C@H](OC(=O)[C@@H]6O)O[C@@]4(C(=O)O5)[C@]21O (stereo partly specified),102%

# Tested on: not listed separately
# Assay: qHTS for Inhibitors of the Functional Ribonucleoprotein Complex (vRNP) of Lassa (LASV) Arenavirus: LASV Primary Screen - GLuc reporter signal (AID 1347082; calls by dose curve; tested in HEK293 reporter line; note: % is set by controls: 0 for no effect and ±100 for the full control effect; nearly all actives have a fitted effect of over 60% in size)
# Conditions: LASV minigenome vRNP, Gaussia luciferase reporter; series mostly up to 57.5 µM; activity change, negative = inhibition: at the top concentration
row,Compound,"activity change, negative = inhibition"
1,Cc1cnc(-c2cc(N3CCN(C(=O)CCS(C)(=O)=O)CC3)ncc2Cl)c(C)c1,-22.4% (inactive)
2,O=C(CN1C(=O)C2(CCCC2)NC[C@H]1c1cc(F)cc(F)c1)Nc1ccc2c(c1)C[C@@]1(C2)C(=O)Nc2ncccc21,-29.7% (inactive)
3,CC1=C(C(=O)Nc2cc3cn[nH]c3cc2F)C(c2ccc(C(F)(F)F)cc2)CC(=O)N1 (stereo unspecified),-32% (inactive)

# Reference: PubChem BioAssay (NCATS)
